Reference: ChEMBL document CHEMBL1961873, “Compounds: GSK PKIS; Assays: Nanosyn kinase panel” (2012)

Experiments:
[1] = target: T1, Serine/threonine-protein kinase Nek9 (Homo sapiens) (UniProt Q8TD19); details: at 1 µM;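 note: each value is a mean percent inhibition of NEK9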
T1 sequence (whole entry): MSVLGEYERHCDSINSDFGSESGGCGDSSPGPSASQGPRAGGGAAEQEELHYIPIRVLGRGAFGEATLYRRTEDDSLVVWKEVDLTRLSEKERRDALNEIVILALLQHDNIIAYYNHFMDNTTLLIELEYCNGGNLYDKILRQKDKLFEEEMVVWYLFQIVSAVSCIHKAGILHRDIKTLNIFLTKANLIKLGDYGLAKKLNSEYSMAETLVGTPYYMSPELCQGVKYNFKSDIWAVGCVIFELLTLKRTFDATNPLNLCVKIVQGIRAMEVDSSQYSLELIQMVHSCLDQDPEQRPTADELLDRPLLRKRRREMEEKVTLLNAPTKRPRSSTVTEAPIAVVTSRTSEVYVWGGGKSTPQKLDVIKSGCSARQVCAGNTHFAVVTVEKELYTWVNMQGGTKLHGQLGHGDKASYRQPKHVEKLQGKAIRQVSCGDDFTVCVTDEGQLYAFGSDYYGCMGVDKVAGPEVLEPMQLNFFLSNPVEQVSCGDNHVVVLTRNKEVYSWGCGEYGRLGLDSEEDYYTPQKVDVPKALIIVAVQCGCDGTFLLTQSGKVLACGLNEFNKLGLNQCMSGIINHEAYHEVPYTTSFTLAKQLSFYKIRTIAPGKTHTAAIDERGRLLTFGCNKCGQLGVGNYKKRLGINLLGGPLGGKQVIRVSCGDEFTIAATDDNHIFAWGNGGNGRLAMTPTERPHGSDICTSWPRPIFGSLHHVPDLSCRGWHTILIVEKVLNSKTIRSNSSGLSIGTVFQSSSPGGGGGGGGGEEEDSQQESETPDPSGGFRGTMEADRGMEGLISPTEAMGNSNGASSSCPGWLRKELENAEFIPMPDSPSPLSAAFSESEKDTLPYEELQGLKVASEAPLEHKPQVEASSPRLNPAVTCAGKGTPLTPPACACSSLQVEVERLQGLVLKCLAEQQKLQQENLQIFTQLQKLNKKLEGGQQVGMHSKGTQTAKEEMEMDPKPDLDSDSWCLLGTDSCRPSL

[2] = target: Serine/threonine-protein kinase PLK1 (Homo sapiens) (UniProt P53350); details: at 0.1 µM
Serine/threonine-protein kinase PLK1 (Homo sapiens), sequence (P53350 whole entry): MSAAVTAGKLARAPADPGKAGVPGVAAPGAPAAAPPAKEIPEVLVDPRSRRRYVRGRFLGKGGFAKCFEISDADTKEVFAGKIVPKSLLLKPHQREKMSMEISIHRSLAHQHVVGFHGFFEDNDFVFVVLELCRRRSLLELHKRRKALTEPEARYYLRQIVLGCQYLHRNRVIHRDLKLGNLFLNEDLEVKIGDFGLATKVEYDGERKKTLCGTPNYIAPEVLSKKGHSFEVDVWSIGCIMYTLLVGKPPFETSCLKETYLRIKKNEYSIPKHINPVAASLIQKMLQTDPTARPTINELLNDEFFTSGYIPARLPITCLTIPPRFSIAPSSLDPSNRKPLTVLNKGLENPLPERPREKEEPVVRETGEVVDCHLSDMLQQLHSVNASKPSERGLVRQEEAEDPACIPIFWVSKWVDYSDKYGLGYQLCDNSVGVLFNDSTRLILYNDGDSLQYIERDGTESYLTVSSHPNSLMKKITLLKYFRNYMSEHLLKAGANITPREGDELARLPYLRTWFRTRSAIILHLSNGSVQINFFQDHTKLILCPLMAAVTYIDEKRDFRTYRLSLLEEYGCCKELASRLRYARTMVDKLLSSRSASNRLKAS

[3] = target: Serine/threonine-protein kinase PLK1 (Homo sapiens) (UniProt P53350); details: at 1 µM
[4] = target: T2, Dual specificity protein kinase TTK (Homo sapiens) (UniProt P33981); details: at 0.1 µM
T2 sequence (whole entry): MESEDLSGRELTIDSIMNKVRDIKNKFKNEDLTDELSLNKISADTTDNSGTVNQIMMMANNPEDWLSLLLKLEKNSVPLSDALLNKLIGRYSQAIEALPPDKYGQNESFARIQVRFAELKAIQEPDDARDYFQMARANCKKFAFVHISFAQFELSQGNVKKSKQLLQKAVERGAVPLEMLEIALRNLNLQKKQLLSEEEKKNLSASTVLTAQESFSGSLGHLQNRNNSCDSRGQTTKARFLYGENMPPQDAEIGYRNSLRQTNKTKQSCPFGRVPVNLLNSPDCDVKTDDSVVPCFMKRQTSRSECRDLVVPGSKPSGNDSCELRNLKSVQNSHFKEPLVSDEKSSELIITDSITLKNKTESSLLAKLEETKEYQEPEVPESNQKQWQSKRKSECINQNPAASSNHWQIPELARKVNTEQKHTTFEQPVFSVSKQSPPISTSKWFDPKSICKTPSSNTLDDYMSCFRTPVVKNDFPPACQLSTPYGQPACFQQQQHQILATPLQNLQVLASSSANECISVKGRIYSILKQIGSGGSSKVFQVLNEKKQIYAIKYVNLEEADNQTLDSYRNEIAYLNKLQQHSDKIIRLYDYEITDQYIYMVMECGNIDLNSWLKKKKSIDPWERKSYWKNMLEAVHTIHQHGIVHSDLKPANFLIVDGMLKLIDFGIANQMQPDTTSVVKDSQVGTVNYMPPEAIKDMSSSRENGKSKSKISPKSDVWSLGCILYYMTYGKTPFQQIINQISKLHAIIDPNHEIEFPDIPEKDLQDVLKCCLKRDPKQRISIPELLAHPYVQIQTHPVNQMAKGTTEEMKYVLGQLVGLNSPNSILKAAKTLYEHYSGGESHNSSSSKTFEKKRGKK

[5] = system: T3, Receptor-type tyrosine-protein kinase FLT3 (Homo sapiens), P36888 [D835Y]; details: at 1 µM
T3 sequence (whole entry): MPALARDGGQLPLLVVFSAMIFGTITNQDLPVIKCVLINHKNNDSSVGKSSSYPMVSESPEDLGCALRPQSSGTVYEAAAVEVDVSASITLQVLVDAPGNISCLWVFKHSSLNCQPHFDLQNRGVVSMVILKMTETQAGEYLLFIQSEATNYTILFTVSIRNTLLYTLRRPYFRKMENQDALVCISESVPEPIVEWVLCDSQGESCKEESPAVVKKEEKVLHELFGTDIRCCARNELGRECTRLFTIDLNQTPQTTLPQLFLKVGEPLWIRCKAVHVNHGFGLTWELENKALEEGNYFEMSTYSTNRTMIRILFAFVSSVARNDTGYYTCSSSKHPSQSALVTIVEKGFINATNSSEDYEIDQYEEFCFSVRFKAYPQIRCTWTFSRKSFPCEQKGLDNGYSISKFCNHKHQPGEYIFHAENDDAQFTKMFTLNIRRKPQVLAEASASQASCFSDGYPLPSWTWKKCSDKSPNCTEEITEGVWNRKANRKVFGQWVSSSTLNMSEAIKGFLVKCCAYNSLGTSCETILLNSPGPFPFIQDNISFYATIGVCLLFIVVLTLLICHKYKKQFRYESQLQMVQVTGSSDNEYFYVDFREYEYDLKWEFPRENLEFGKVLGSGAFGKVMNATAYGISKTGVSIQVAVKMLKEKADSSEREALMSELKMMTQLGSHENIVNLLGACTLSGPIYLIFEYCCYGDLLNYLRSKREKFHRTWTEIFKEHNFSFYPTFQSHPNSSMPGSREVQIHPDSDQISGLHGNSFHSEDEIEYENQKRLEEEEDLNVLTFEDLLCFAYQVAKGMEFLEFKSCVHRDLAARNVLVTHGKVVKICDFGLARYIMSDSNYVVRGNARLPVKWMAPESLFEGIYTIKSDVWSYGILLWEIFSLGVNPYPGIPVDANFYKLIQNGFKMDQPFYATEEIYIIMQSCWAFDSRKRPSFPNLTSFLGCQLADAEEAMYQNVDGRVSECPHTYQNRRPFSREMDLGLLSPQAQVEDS

[6] = target: Vascular endothelial growth factor receptor 3 (Homo sapiens) (UniProt P35916); details: at 0.1 µM
Vascular endothelial growth factor receptor 3 (Homo sapiens), sequence (P35916 whole entry): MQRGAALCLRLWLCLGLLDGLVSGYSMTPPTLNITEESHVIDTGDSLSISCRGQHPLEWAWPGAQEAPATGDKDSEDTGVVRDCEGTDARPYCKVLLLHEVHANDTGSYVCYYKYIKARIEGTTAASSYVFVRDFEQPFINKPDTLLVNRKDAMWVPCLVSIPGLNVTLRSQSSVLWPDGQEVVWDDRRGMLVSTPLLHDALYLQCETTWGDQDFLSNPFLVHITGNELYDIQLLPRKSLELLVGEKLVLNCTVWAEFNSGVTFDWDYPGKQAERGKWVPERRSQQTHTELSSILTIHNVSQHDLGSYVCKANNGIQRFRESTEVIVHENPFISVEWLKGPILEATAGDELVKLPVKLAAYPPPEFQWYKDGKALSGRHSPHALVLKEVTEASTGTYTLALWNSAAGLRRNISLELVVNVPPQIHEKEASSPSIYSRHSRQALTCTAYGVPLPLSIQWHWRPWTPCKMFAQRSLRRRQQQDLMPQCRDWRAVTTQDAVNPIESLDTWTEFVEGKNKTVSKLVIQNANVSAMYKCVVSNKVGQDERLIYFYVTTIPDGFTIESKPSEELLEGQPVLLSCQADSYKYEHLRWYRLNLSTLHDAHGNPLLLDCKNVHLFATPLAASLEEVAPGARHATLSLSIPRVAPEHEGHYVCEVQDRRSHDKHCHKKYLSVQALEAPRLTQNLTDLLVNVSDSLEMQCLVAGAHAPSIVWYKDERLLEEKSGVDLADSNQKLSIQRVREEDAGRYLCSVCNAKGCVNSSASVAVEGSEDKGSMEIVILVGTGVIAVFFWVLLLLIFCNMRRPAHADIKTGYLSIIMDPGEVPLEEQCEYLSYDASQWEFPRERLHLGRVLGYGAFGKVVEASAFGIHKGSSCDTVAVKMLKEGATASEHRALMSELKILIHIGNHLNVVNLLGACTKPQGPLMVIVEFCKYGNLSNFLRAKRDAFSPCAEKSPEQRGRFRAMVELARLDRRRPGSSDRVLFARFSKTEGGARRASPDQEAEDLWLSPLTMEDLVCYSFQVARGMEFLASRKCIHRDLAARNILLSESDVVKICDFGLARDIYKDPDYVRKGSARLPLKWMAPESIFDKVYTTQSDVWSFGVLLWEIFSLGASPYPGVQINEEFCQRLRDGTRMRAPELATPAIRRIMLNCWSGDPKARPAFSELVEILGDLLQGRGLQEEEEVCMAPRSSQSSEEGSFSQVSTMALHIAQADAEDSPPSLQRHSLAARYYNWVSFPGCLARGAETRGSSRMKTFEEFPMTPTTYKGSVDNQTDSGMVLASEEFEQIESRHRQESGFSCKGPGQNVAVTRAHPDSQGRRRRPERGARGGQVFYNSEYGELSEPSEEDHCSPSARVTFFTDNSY

[7] = target: Vascular endothelial growth factor receptor 3 (Homo sapiens) (UniProt P35916); details: at 1 µM
[8] = target: Macrophage colony-stimulating factor 1 receptor (Homo sapiens) (UniProt P07333); details: at 0.1 µM
[9] = target: Macrophage colony-stimulating factor 1 receptor (Homo sapiens) (UniProt P07333); details: at 1 µM
[10] = target: Tyrosine-protein kinase Fyn (Homo sapiens) (UniProt P06241); details: at 0.1 µM
Tyrosine-protein kinase Fyn (Homo sapiens), sequence (P06241 2-537 limits assumed): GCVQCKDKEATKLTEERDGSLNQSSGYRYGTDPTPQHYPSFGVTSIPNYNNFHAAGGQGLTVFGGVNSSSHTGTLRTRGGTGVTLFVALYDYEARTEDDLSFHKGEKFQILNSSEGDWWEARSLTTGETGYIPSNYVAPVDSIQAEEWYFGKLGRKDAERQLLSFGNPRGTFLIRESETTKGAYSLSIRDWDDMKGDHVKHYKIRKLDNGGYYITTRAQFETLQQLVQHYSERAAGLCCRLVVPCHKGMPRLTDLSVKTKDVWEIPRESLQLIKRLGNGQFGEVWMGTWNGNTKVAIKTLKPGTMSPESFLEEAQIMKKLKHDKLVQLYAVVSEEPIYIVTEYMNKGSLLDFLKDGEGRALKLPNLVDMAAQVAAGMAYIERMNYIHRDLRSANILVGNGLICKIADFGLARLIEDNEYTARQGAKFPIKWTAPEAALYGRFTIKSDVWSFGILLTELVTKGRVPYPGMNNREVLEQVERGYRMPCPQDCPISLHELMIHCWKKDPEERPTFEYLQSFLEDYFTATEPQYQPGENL

[11] = target: Tyrosine-protein kinase Fyn (Homo sapiens) (UniProt P06241); details: at 1 µM
[12] = target: Tyrosine-protein kinase HCK (Homo sapiens) (UniProt P08631); details: at 0.1 µM
Tyrosine-protein kinase HCK (Homo sapiens), sequence (P08631 2-526 limits assumed): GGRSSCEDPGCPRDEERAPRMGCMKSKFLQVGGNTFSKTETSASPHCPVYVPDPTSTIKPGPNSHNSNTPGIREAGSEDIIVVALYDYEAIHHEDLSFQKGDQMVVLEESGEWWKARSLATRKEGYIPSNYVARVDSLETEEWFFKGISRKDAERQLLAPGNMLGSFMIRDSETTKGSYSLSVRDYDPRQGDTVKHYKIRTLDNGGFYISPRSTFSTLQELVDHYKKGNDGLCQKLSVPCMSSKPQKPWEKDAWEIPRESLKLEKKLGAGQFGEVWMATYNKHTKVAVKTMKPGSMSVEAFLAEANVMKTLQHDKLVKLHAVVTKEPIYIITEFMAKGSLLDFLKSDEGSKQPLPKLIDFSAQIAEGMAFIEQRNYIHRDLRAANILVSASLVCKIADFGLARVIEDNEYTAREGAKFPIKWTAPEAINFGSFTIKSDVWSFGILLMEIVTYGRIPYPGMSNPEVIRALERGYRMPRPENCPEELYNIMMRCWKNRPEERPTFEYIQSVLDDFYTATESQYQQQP

[13] = target: Tyrosine-protein kinase HCK (Homo sapiens) (UniProt P08631); details: at 1 µM
[14] = target: Insulin-like growth factor 1 receptor (Homo sapiens) (UniProt P08069); details: at 0.1 µM
[15] = target: Insulin-like growth factor 1 receptor (Homo sapiens) (UniProt P08069); details: at 1 µM
[16] = target: Insulin receptor (Homo sapiens) (UniProt P06213); details: at 0.1 µM
[17] = target: Insulin receptor (Homo sapiens) (UniProt P06213); details: at 1 µM
[18] = target: Insulin receptor-related protein (Homo sapiens) (UniProt P14616); details: at 0.1 µM
Insulin receptor-related protein (Homo sapiens), sequence (P14616 27-742 limits assumed): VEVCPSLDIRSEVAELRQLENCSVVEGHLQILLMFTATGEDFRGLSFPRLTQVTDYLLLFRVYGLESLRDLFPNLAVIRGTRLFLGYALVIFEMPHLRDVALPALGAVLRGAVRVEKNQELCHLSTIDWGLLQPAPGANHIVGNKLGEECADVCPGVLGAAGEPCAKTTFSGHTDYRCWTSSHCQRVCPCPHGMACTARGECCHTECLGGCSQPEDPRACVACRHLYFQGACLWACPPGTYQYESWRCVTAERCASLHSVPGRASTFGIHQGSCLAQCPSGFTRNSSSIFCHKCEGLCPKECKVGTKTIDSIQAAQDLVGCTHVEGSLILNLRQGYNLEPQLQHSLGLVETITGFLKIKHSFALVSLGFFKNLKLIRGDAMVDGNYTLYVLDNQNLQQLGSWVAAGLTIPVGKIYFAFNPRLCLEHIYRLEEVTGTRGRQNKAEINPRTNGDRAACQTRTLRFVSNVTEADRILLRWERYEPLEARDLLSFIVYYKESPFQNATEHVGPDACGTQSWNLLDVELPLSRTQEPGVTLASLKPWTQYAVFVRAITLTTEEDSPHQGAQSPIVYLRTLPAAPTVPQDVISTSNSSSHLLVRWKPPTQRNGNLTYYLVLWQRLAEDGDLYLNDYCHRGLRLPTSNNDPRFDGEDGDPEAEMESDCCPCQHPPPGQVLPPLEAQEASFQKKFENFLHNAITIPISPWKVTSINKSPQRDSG
Insulin receptor-related protein (Homo sapiens), sequence (P14616 747-1297 limits assumed): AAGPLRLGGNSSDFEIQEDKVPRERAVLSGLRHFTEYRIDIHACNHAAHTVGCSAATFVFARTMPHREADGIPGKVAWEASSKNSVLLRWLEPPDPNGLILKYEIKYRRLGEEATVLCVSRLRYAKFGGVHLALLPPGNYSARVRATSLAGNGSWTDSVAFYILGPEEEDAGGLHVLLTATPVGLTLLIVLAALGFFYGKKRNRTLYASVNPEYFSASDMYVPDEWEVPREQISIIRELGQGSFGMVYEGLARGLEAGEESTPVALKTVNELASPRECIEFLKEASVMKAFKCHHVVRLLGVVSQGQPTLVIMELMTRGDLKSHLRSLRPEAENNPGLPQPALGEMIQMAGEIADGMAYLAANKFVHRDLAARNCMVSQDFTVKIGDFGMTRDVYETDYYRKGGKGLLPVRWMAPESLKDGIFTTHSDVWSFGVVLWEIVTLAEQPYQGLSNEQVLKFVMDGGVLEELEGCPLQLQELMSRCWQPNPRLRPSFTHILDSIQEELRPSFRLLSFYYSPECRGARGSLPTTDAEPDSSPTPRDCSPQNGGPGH

[19] = target: Insulin receptor-related protein (Homo sapiens) (UniProt P14616); details: at 1 µM
[20] = target: T4, Tyrosine-protein kinase ITK/TSK (Homo sapiens) (UniProt Q08881); details: at 0.1 µM;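 note: mean percent inhibition of ITK from the GSK PKIS screen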
T4 sequence (whole entry): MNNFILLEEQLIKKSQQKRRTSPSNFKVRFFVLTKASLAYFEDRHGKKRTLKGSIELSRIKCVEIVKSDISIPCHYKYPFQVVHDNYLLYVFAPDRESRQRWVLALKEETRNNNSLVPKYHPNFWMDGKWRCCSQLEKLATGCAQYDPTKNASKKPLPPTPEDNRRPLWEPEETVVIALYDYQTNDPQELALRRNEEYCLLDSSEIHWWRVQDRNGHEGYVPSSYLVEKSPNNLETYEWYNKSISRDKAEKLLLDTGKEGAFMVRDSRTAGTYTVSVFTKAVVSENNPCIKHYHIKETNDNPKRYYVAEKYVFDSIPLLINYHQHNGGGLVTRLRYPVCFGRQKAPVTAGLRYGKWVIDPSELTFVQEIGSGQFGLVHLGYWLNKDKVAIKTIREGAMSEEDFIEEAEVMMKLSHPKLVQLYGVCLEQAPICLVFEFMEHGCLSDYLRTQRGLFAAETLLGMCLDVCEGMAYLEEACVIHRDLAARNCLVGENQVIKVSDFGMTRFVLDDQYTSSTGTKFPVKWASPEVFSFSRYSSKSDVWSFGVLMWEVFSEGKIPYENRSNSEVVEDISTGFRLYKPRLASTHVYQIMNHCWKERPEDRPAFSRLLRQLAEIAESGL

Row | Compound | inhibition [1] | inhibition [2] | inhibition [3] | inhibition [4] | inhibition [5] | inhibition [6] | inhibition [7] | inhibition [8] | inhibition [9] | inhibition [10] | inhibition [11] | inhibition [12] | inhibition [13] | inhibition [14] | inhibition [15] | inhibition [16] | inhibition [17] | inhibition [18] | inhibition [19] | inhibition [20]
1 | O=C(Nc1ccc(Oc2ccc3[nH]c(NC(=O)c4ccccc4)nc3c2)cc1)Nc1cc(C(F)(F)F)ccc1F | 10.3% | 2.66% | 1.84% | 5.51% | 14% | 14.1% | 36.2% | 4.75% | 48.1% | 3.06% | 21.5% | 7.45% | 21.8% | 10.6% | 7.91% | 2% | 2.26% | 2.66% | 3.55% | 1.11%
2 | CCC(=O)Nc1ccc(C)c(-c2ccc(C(=O)NCC3CC3)cc2)c1 | 10.2% | 5.02% | 4.61% | 8.14% | 3.02% | 3.63% | -1.74% | -2.39% | 2.95% | 1.58% | 4.1% | 5.93% | 4.04% | 3.84% | 1.32% | 4.28% | 5.36% | 0% | 1.59% | -0.06%
3 | NC(=O)c1cc(-c2ccc(F)cc2)cc(-c2ccncc2)c1N | 19.1% | 5.25% | 2.93% | 11.9% | -3.97% | -0.28% | 0.18% | 2.97% | 15.4% | 0.07% | 5.17% | 6.59% | 7.14% | 2.14% | -0.61% | 5.25% | 5.27% | 1.58% | 1.32% | 0.92%
4 | NCc1ccc(-n2c(-c3nonc3N)nc3cnccc32)cc1 | 6.1% | 3.75% | 3.27% | 19.4% | 6.04% | 6.13% | 7.01% | 12.5% | 49.6% | 1.24% | 0.2% | 6.26% | 10.4% | 5.71% | 8.21% | 8.46% | 8.17% | 3.81% | 2.5% | 1.67%
5 | Fc1ccc(-c2ncn(C3CCNCC3)c2-c2ccnc(Oc3ccc(Oc4ccccc4)cc3)n2)cc1 | 4.8% | 4.45% | 6.8% | 6.67% | -1.89% | 3.28% | 1.1% | 2.27% | 3.02% | 2.65% | 5.66% | 5.33% | 8.1% | 5.31% | 1.58% | 7.04% | 3.44% | 1.91% | 3.32% | 3.37%
6 | FC(F)(F)c1cccc(Nc2nccc(-c3cnn4nc(-c5ccccc5)ccc34)n2)c1 | 8.66% | 2.06% | -0.34% | 3.1% | 26.7% | -0.18% | 6.91% | -2.73% | 16.4% | 0.72% | 7.18% | 1.72% | 6.11% | -1.86% | -1.43% | -2.61% | 1.45% | 0.93% | 0.27% | -0.41%
